PubChem BioAssay (Tox21)
Values without a mark were called inactive. Calls come from the whole dose curve; as a rule, active = well fitted inhibition curve with a large enough effect in the repeat runs (not every such curve was filed as active); inconclusive = weak or mixed curves; inactive = flat fitted curve, though single readings scatter.

These compounds were tested against Thyrotropin-releasing hormone receptor (Homo sapiens) (UniProt P34981) (assay: qHTS assay to identify small molecule antagonists of the thyrotropin-releasing hormone receptor (TRHR) signaling pathway (AID 1346877)). Conditions: TRHR-HEK293, TRH-induced calcium fluorescence, antagonist mode; series mostly up to 51.3 µM; activity, negative = inhibition: at the top concentration.
Outline: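 HEK293/TRHR cells, 18 h, 37 °C; Ca2+ dye 2 h; cpd 5 min RT; TRH 1 nM final; fluorescence read 3 min, 1 s intervals; 15 concs, triplicate.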
% is set by controls: 0 for no effect and ±100 for the full control effect.

Thyrotropin-releasing hormone receptor (Homo sapiens), sequence (P34981 whole entry, looked up): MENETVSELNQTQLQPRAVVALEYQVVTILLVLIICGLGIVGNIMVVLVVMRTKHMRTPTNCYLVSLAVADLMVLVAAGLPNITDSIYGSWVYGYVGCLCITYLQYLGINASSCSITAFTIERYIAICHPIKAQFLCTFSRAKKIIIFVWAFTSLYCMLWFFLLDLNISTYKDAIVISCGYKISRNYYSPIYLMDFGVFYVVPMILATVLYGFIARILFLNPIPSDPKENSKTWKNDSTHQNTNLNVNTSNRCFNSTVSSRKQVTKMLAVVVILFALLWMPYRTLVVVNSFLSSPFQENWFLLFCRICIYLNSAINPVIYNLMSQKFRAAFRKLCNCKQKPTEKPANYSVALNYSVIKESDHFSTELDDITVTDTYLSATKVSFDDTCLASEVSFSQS

| SMILES | activity, negative = inhibition |
| --- | --- |
| CC(C)=CC(=O)O | -1.3% |
| C=CCSCC1Nc2cc(Cl)c(S(N)(=O)=O)cc2S(=O)(=O)N1 (stereo not drawn) | 1.95% [at 23.6 µM] |
| CC(C)COC(=O)c1ccccc1O | -0.426% |
| CCCCCCCCCCCCCCC | 2.84% |
| O=[N+]([O-])c1ccc(CCO)cc1 | 1.61% |
| CCN(CC)S(=O)(=O)c1ccc(C(=O)O)cc1 | 4.86% [at 23.6 µM] |
| CCCCCCC(CCCCCCCCCCC(=O)OCC(COC(C)=O)OC(C)=O)OC(C)=O (stereo not drawn) | 3.2% [at 23.6 µM] |
| NCC[C@H](O)C(=O)N[C@@H]1C[C@H](N)[C@@H](O[C@H]2O[C@H](CN)[C@@H](O)[C@H](O)[C@H]2O)[C@H](O)[C@H]1O[C@H]1O[C@H](CO)[C@@H](O)[C@H](N)[C@H]1O | 2.62% [at 0.194 µM] |
| NC(=O)c1ncn([C@@H]2O[C@H](CO)[C@@H](O)[C@H]2O)c1N | 1.89% [at 23.6 µM] |
| CCCc1ccccc1O | 8.91% |
| CO | 1.85% |
| C=CCOCC(O)CS(=O)(=O)O (stereo not drawn) | -3.36% |
| Nc1ncnc2c1ncn2Cc1c(F)cccc1Cl | -7.97% [at 23.6 µM] |
| NC(=O)CCCCC1CCSS1 (stereo not drawn) | -3.57% [at 23.6 µM] |
| CC(C)c1ccc2oc3nc(N)c(C(=O)O)cc3c(=O)c2c1 | 2.4% [at 23.6 µM] |
| COC(=O)CCCCCCCCC(=O)OC | 2.29% |
| c1ccc(CCCc2ccccn2)cc1 | -2.6% |
| O=C(O)c1ccc[n+]([O-])c1 | 4.06% [at 23.6 µM] |
| NS(=O)(=O)c1cc2c(cc1Cl)NC(CSCc1ccccc1)=NS2(=O)=O | 1.01% [at 23.6 µM] |
| c1ccc2cnncc2c1 | -0.826% |
| CC1=CC(=O)CCC1 | 1.49% |
| CN(C)N=Nc1ccccc1 | -18% |
| NC(=S)Nc1cccc2ccccc12 | -0.447% [at 4.65 µM] |
